Experimental findings from the supplement of paper PMC10127200 are described below.

Counter-ions that a name gives are not always drawn.

Holding throughout (experiment): Euclidean distance of Cell Painting phenotypic profile (signed KS, 77 features) to DMSO centroid (dimensionless distance); 5 or 10 uM (library dependent); higher = stronger phenotypic change vs DMSO (phenoactivity)
Conditions in all cases: 48 h

For experiment [1], the system named is 786-O. In short, it runs like this: (§1)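 Five cancer lines and a healthy fibroblast line received library compounds at 10 or 5 uM (library-dependent, 0.1% DMSO final) for 48 h. Stained cells were imaged confocally at 20X (9 fields/well). Harmony extracted 77 features, each scored as a signed Kolmogorov-Smirnov statistic against same-plate vehicle wells. Profiles were plate-position corrected, correlation-weighted and replicate-averaged at the top dose. Phenoactivity is the Euclidean distance from each profile to the median vehicle profile.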

For experiment [2], the system named is A549. Summed up:
as §1

Experiment [3] has as its system DU145. In short, it runs like this:
as §1

Experiment [4] has as its system FB. Summed up: as §1
Experiment [5] has as its system HEPG2. In short, it runs like this:
as §1

In experiment [6] the test system is OVCAR4. Summed up:
as §1

Consider `CC(C)[C@H](N)C(=O)OCCOCn1cnc2c(=O)nc(N)[nH]c21` [Valaciclovir HCl], for which the Euclidean distance in experiment [1] turned out to be 1.18; in experiment [2] it was 1.31; in experiment [3], 2.3; in experiment [4], 0.774; in experiment [5], 1.28; in experiment [6] it was 1.37.
As for `CCC(=O)Oc1ccc2c(c1)CCC1C2CCC2(C)C(OC(=O)CC)CCC12` (stereo not drawn) [17-Beta-Estradiol-3.17-Dipropionate], the Euclidean distance in experiment [1] was 1.55; in experiment [2] it was 0.8; in experiment [3] it was 1.46; in experiment [4], 1.21; in experiment [5], 0.326; in experiment [6], 0.98.
As for `Cc1cc(O)cc(C)c1Cl` [Chloroxylenol], the Euclidean distance in experiment [1] came out at 0.814; in experiment [2] it was 0.825; in experiment [3] it was 1.13; in experiment [4] it was 0.9; in experiment [5] it was 0.668; in experiment [6], 0.718.
Consider `Nc1nc(OCc2ccccc2)c2nc[nH]c2n1` [O6-Benzylguanine], for which the Euclidean distance in experiment [1] amounted to 1.02; in experiment [2], 0.825; in experiment [3] it was 0.926; in experiment [4], 1.41; in experiment [5], 0.548; in experiment [6] it was 0.833.
Regarding `CCN1C(=O)C=CC1=O` [N-Ethylmaleimide (NEM)], the Euclidean distance was 3.6 in experiment [1]; 1.27 in experiment [2]; 1.23 in experiment [3]; 1.58 in experiment [4]; 0.6 in experiment [5]; 1.06 in experiment [6].
Regarding `N#Cc1ccc2[nH]cc(CCCCN3CCN(c4ccc5oc(C(N)=O)cc5c4)CC3)c2c1` [Vilazodone HCl], the Euclidean distance came out at 2.53 in experiment [1]; 2.23 in experiment [2]; 1.66 in experiment [3]; 1.66 in experiment [4]; 2.24 in experiment [5]; 1.77 in experiment [6].
In the case of `O=C(c1ccc(F)cc1)C1CCN(CCn2c(=O)[nH]c3ccccc3c2=O)CC1` [Ketanserin], the Euclidean distance came out at 1.44 in experiment [1]; 0.68 in experiment [2]; 0.898 in experiment [3]; 0.767 in experiment [4]; 0.883 in experiment [5]; 1.08 in experiment [6].
As to `Cc1[nH]c(=O)c(C#N)cc1-c1ccncc1` [Milrinone], the Euclidean distance in experiment [1] came out at 0.957; in experiment [2], 0.855; in experiment [3], 0.761; in experiment [4], 0.918; in experiment [5], 0.762; in experiment [6], 0.888.
`COc1ccc(CCc2nc3cc(-c4c(C)noc4C)ccc3n2C[C@H](C)N2CCOCC2)cc1Cl`: the Euclidean distance in experiment [1] is 2.58; in experiment [2], 1.55; in experiment [3] it was 0.967; in experiment [4] it was 1.73; in experiment [5], 1.67; in experiment [6], 1.78.
Regarding `C[C@H](CCC(=O)O)[C@H]1CC[C@H]2[C@@H]3CC[C@@H]4C[C@H](O)CC[C@]4(C)[C@H]3C[C@H](O)[C@]12C` [Deoxycholic acid], the Euclidean distance worked out at 0.886 in experiment [1]; 0.94 in experiment [2]; 0.997 in experiment [3]; 0.74 in experiment [4]; 0.87 in experiment [5]; 1.36 in experiment [6].
Take `CCN(C(=O)c1c(O)c2c(Cl)cccc2n(C)c1=O)c1ccccc1` [Laquinimod]: the Euclidean distance in experiment [1] is 0.923; in experiment [2], 0.95; in experiment [3] it was 0.863; in experiment [4], 0.902; in experiment [5] it was 0.638; in experiment [6] it was 1.25.
For the compound `C[C@H](N[C@@H](CCc1ccccc1)C(=O)O)C(=O)N1CCC[C@H]1C(=O)O` [Enalaprilat Dihydrate], the Euclidean distance in experiment [1] amounted to 1.22; in experiment [2], 1.17; in experiment [3], 0.803; in experiment [4], 0.927; in experiment [5], 0.793; in experiment [6] it was 1.
For `C=CC(=O)Nc1cccc(Oc2nc(Nc3ccc(N4CCN(C)CC4)c(F)c3)nc3[nH]ccc23)c1` [Avitinib (AC0010)], the Euclidean distance in experiment [1] turned out to be 4.87; in experiment [2], 4.16; in experiment [3] it was 3.49; in experiment [4], 3.92; in experiment [5] it was 3.45; in experiment [6] it was 3.76.
`CC(C)C[C@H](NC(=O)CNC(=O)c1cc(Cl)ccc1Cl)B(O)O`: the Euclidean distance was determined as 5.04 in experiment [1]; 3.61 in experiment [2]; 5.19 in experiment [3]; 3.83 in experiment [4]; 4.44 in experiment [5]; 4.31 in experiment [6].
Turning to `CO[C@H]1/C=C/O[C@@]2(C)Oc3c(C)c(O)c4c(c3C2=O)C2=NC3(CCN(CC(C)C)CC3)NC2=C(NC(=O)/C(C)=C\C=C\[C@H](C)[C@H](O)[C@@H](C)[C@@H](O)[C@@H](C)[C@H](OC(C)=O)[C@@H]1C)C4=O` [Rifabutin], the Euclidean distance in experiment [1] is 1.26; in experiment [2], 0.759; in experiment [3], 1.51; in experiment [4] it was 1.08; in experiment [5] it was 2.11; in experiment [6], 1.35.
For the compound `CCOc1cc([C@@H](CS(C)(=O)=O)N2C(=O)c3cccc(NC(C)=O)c3C2=O)ccc1OC`, the Euclidean distance was 1.2 in experiment [1]; 0.481 in experiment [2]; 1.78 in experiment [3]; 0.934 in experiment [4]; 0.783 in experiment [5]; 0.611 in experiment [6].
For `NCCCC[C@H](NC(=O)[C@@H]1CCCN1C(=O)[C@@H]1CSSC[C@H](NC(=O)CNC(=O)CNC(=O)CN)C(=O)N[C@@H](Cc2ccc(O)cc2)C(=O)N[C@@H](Cc2ccccc2)C(=O)N[C@@H](CCC(N)=O)C(=O)N[C@@H](CC(N)=O)C(=O)N1)C(=O)NCC(N)=O` [Terlipressin Acetate], the Euclidean distance in experiment [1] is 1.69; in experiment [2], 0.833; in experiment [3], 1.36; in experiment [4] it was 0.976; in experiment [5], 0.531; in experiment [6], 1.15.
On to `CN[C@@H]1[C@H](O)[C@H](NC)[C@H]2O[C@@]3(O)C(=O)C[C@@H](C)O[C@H]3O[C@@H]2[C@H]1O` [Spectinomycin 2HCl], for which the Euclidean distance was 1.1 in experiment [1]; 0.735 in experiment [2]; 0.979 in experiment [3]; 1.48 in experiment [4]; 0.555 in experiment [5]; 0.972 in experiment [6].
Take `NC(=O)[C@@H]1CSSCCC(=O)N[C@@H](CCCCN=C(N)N)C(=O)NCC(=O)N[C@@H](CC(=O)O)C(=O)N[C@@H](Cc2c[nH]c3ccccc23)C(=O)N2CCC[C@H]2C(=O)N1` [Eptifibatide Acetate]: the Euclidean distance is 1.66 in experiment [1]; 1.02 in experiment [2]; 0.993 in experiment [3]; 1.11 in experiment [4]; 0.664 in experiment [5]; 1.36 in experiment [6].
Regarding `Cn1c(=O)cc(N2CCC[C@@H](N)C2)n(Cc2cc(F)ccc2C#N)c1=O` [Trelagliptin], the Euclidean distance turned out to be 0.94 in experiment [1]; 0.495 in experiment [2]; 0.985 in experiment [3]; 0.998 in experiment [4]; 0.668 in experiment [5]; 0.953 in experiment [6].
Take `c1ccc2c(CCNc3ccc(Nc4ccncc4)cc3)c[nH]c2c1`: the Euclidean distance in experiment [1] was found to be 2.61; in experiment [2], 2.76; in experiment [3] it was 1.77; in experiment [4] it was 2.87; in experiment [5], 2.65; in experiment [6] it was 3.75.
With `Cc1cccc(C)c1N(CC(=O)Nc1ccc(-c2ncon2)cc1)C(=O)C1CCS(=O)(=O)CC1` [Amenamevir], the Euclidean distance in experiment [1] is 1.07; in experiment [2], 0.772; in experiment [3], 0.783; in experiment [4], 1.3; in experiment [5], 0.5; in experiment [6], 1.2.
Take `O=C(Nc1ccccc1)c1ccccc1O` [Salicylanilide]: the Euclidean distance in experiment [1] amounted to 0.807; in experiment [2] it was 0.631; in experiment [3], 0.393; in experiment [4], 0.532; in experiment [5], 0.798; in experiment [6] it was 0.892.
